PubChem BioAssay AID623901 (Broad Institute, 2012)
“And” between values parts separate entries of the source, which are not always exact repeats. Equal entries are not always repeated. Hit rate of the full screen: of about 340,000 compounds, about 470 (0.14%) were called active. Shown is part of a subset that was picked to be rich in actives. A number with no mark means an inactive call.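 How the source made its calls: active means mean activation of 30% or more, with every replicate also reaching 30%; inconclusive means mean activation of 30% or more but some replicate falls short; inactive means the rest.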

Test: miR-122 suppressors via Renilla sensor increase, primary screen, cell-based, Huh7 psiCHECK-miR122, Renilla luciferase, single point (AID 623901);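 further: 0% = median of neutral control wells and 100% = median of positive control wells; higher luciferase signal means stronger suppression of miR-122 activity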
Conditions: 48 h, at 12.5 µM, stronger effect = higher value

| SMILES | activation |
| --- | --- |
| COc1ccc(OC)c(-n2cc3c(=O)n(C)c(=O)n(C)c3c2)c1 | -102% |
| COc1ccccc1NC(=O)N(C)C[C@@H]1Oc2ncc(C#CCC(C)C)cc2C(=O)N([C@@H](C)CO)C[C@@H]1C | 3.82% |
| C[C@H]1CN([C@@H](C)CO)C(=O)c2cc(-c3cccc(F)c3)cnc2O[C@@H]1CN(C)S(C)(=O)=O | -3.18% |
| CC(C)c1cc(C(=O)O)n[nH]1 | -143% |
| C[C@@H]1CN([C@H](C)CO)C(=O)c2cc(C#CC3(O)CCCC3)cnc2O[C@H]1CN(C)Cc1ccncc1 | -9.22% |
| C/C=C/c1cnc2c(c1)C(=O)N([C@H](C)CO)C[C@H](C)[C@@H](CN(C)CC1CCOCC1)O2 | 2.95% |
| CC1CCCCC1NC(=O)/C(C#N)=C/C=C/c1ccccc1[N+](=O)[O-] (stereo unspecified) | -102% |
| C[C@H]1CN([C@@H](C)CO)S(=O)(=O)c2ccc(-c3ccccc3)cc2O[C@H]1CN(C)C(=O)CC1CC1 | 4.7% |
| COc1ccccc1CNc1nc(Nc2ccccc2Cl)c2sccc2n1 | 44.5% (active) |
| C[C@@H]1CN([C@H](C)CO)S(=O)(=O)c2ccc(C#Cc3ccccc3F)cc2O[C@@H]1CN(C)C(=O)c1ccc2c(c1)OCO2 | 48.9% (active) |
| COc1ccc(C#Cc2cnc3c(c2)C(=O)N([C@@H](C)CO)C[C@H](C)[C@@H](CN(C)CC2CCOCC2)O3)cc1 | 0.272% |
| COc1ccc(C(=O)N2C[C@@H]3[C@H](c4ccccc42)[C@H](CO)N3Cc2ccc3c(c2)OCO3)cc1 | -247% |
| CC(C)CC#Cc1cnc2c(c1)C(=O)N([C@H](C)CO)C[C@H](C)[C@H](CN(C)C(=O)Nc1ccccc1F)O2 | 4.61% |
| CCC(=O)N(C)C[C@@H]1Oc2ncc(C#C[C@H](C)O)cc2C(=O)N([C@@H](C)CO)C[C@@H]1C | -1.06% |
| C[C@H](CO)N1C[C@H](C)[C@@H](CN(C)Cc2ccc3c(c2)OCO3)Oc2c(NC(=O)C3CCOCC3)cccc2C1=O | -319% |
| C[C@@H](O)C#Cc1cnc2c(c1)C(=O)N([C@@H](C)CO)C[C@H](C)[C@H](CN(C)Cc1cncnc1)O2 | 3.47% |
| Cc1ccc(-c2cnc3c(c2)C(=O)N([C@@H](C)CO)C[C@@H](C)[C@H](CN(C)Cc2ccccc2F)O3)cc1 | -34.6% |
| C[C@H]1CN([C@@H](C)CO)C(=O)c2cc(C3=CCCCC3)cnc2O[C@@H]1CN(C)C(=O)Cc1ccccc1 | -4.91% and -1.39% |
| C=CCNC(=O)c1ccccc1NC(=O)c1ccc(Cl)c(S(=O)(=O)Nc2cccc(C)c2C)c1 | -155% |
| COCC(=O)N(C)C[C@H]1Oc2cc(Br)ccc2S(=O)(=O)N([C@H](C)CO)C[C@H]1C | -1.48% |
| COc1ccc(NS(=O)(=O)c2ccc(NC(=S)NC(=O)CC(C)C)cc2)cc1 | -161% |
| COCC#Cc1cnc2c(c1)C(=O)N([C@@H](C)CO)C[C@@H](C)[C@@H](CN(C)C(=O)Nc1ccc(OC)cc1)O2 | -2.9% |
| O=C(c1ccccc1F)N1C[C@H]2[C@@H](c3ccccc31)[C@@H](CO)N2C(=O)c1ccc(F)cc1 | -471% |
| COc1ccc(OCCCC(=O)NCCc2ccccc2)cc1 | -223% |
| C[C@H](CO)N1C[C@H](C)[C@H](CN(C)Cc2ccccn2)Oc2ncc(C#CCc3ccccc3)cc2C1=O | -4.42% |
| CNC[C@H]1Oc2cc(-c3ccc(OC)cc3)ccc2S(=O)(=O)N([C@H](C)CO)C[C@@H]1C | -1.22% |

| SMILES | activation |
| --- | --- |
| CCN1CCN(C(c2cccnc2)c2cc(Cl)c3cccnc3c2O)CC1 (stereo unspecified) | 49.7% (active) |
| CCC(=O)N(C)C[C@@H]1Oc2ncc(C#Cc3cccnc3)cc2C(=O)N([C@@H](C)CO)C[C@@H]1C | -1.27% |
| C[C@H](CO)N1C[C@H](C)[C@H](CN(C)CC2CCCCC2)Oc2c(NC(=O)c3cnccn3)cccc2C1=O | -119% |
| CO[C@@H]1CN(C)C(=O)c2cc(NS(=O)(=O)CC(F)(F)F)ccc2OC[C@H](C)N(C)C[C@H]1C | -2.27% |
| C[C@H]1CN([C@@H](C)CO)C(=O)c2cc(C3=CCCCC3)cnc2O[C@@H]1CN(C)C(=O)c1ccc(F)cc1 | -3.28% |
| CO[C@H]1CN(C)C(=O)c2cc(NS(=O)(=O)c3ccccc3)ccc2OC[C@H](C)N(C)C[C@@H]1C | -1.29% |
| C[C@@H]1CN([C@@H](C)CO)S(=O)(=O)c2ccc(-c3cccc(C(=O)N(C)C)c3)cc2O[C@@H]1CN(C)C(=O)Nc1ccccc1 | -16.6% |
| O=S(=O)(N/N=C\c1cccn1-c1ccccc1)c1ccc2ccccc2c1 | -97.9% |
| CCCOC(=O)c1[nH]c2c(c1C)C(=O)CC(c1cccs1)C2 (stereo unspecified) | -94% |
| COc1ccc(/C=C/C(=O)Nc2ccc(C34CC5CC(CC(O)(C5)C3)C4)cc2)cc1OC | 56.9% (active) |
| C/C=C/c1ccc2c(c1)O[C@H](CN(C)C(=O)Nc1ccc(OC)cc1)[C@@H](C)CN([C@H](C)CO)S2(=O)=O | -21.8% |
| C[C@@H]1CN([C@H](C)CO)S(=O)(=O)c2ccc(-c3ccccc3)cc2O[C@@H]1CN(C)C(=O)CC1CC1 | -0.601% |
| COCC#Cc1cnc2c(c1)C(=O)N([C@@H](C)CO)C[C@H](C)[C@@H](CN(C)Cc1ccccc1)O2 | -2.07% |
| CO[C@H]1CN(C)C(=O)c2cc(NC(C)=O)ccc2OC[C@H](C)N(C(=O)CN(C)C)C[C@@H]1C | -4.03% |
| C[C@H](CO)N1C[C@H](C)[C@H](CN(C)C(=O)C2CCOCC2)Oc2ncc(C#Cc3ccccc3F)cc2C1=O | -1.81% |
| C[C@H]1CN([C@@H](C)CO)S(=O)(=O)c2ccc(C#CCN(C)C)cc2O[C@H]1CN(C)C(=O)CN(C)C | 8.35% |
| C/C=C/c1ccc2c(c1)O[C@@H](CN(C)C(=O)Cc1ccccn1)[C@@H](C)CN([C@H](C)CO)S2(=O)=O | -0.361% |
| CS(=O)(=O)N(CC(=O)Nc1ccc(Cl)c(Cl)c1)C1CCCCC1 | -174% |
| Cc1ccc(S(=O)(=O)N(C)C[C@H]2Oc3ccc(NC(=O)CCC(F)(F)F)cc3C(=O)N([C@@H](C)CO)C[C@H]2C)cc1 | -99.9% |
| C/C=C/c1ccc2c(c1)O[C@H](CN(C)C(=O)c1ccc3c(c1)OCO3)[C@@H](C)CN([C@H](C)CO)S2(=O)=O | -10.3% |
| Cc1ccc(-c2ccc3c(c2)O[C@@H](CN(C)C(=O)NC(C)C)[C@@H](C)CN([C@H](C)CO)S3(=O)=O)cc1 | -3.11% |
| C[C@H]1CN([C@@H](C)CO)S(=O)(=O)c2ccc(-c3cccc(C#N)c3)cc2O[C@H]1CN(C)C(=O)c1ccccc1 | 4.92% |
| CO[C@H]1CN(C)C(=O)c2ccc(NC(=O)C3CCC3)cc2OC[C@@H](C)NC[C@H]1C | 2.77% |
| CCCC(=O)Nc1ccc2c(c1)C(=O)N(C)C[C@H](OC)[C@@H](C)CN[C@H](C)CO2 | 1.08% |
| C[C@@H]1CN([C@H](C)CO)S(=O)(=O)c2ccc(C#CCC3CCCC3)cc2O[C@H]1CN(C)C(=O)CC1CC1 | -0.08% |
